This is a sample that favours compounds with a hit; in the whole collection about 27% have one here.
CYP2C19 activ – increases human CYP2C19 enzyme activity. activation factor at 5 µM. 96,000 tested, under 10 active. recombinant CYP2C19, luciferin-H EGE luminescence; active compounds read high; 0 = fully inhibited enzyme, 1 = untreated enzyme. P33261;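 active = activation factor of at least 2 at 5 µM in the primary screen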;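 also: 0 = wells with 2.5 mM tranylcypromine and 1 = vehicle-only wells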
CYP2C9 inh – human CYP2C9 inhibition. P11712. CYP2C9 Supersomes, luciferin-H conversion, luminescence. inhibition, % at 5 µM. 96,000 compounds, 20% hits. AID 777;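 active = blocking of liver enzyme CYP2C9 beyond about 50% at 5 µM, limit read from the data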
Cav32 inh – human Cav3.2 channel inhibition, primary screen | O95180 | Cav3.2-expressing cells, Fluo-4 calcium fluorescence FDSS; active compounds read low | B-score at 10 µM | 100,000 compounds, 4% hits | AID 449739;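 active = single-dose well whose peak fluorescence ratio is a statistical outlier from its plate by either plate-standardised score or position-corrected B-score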
Target sequence (O95180 whole entry, looked up): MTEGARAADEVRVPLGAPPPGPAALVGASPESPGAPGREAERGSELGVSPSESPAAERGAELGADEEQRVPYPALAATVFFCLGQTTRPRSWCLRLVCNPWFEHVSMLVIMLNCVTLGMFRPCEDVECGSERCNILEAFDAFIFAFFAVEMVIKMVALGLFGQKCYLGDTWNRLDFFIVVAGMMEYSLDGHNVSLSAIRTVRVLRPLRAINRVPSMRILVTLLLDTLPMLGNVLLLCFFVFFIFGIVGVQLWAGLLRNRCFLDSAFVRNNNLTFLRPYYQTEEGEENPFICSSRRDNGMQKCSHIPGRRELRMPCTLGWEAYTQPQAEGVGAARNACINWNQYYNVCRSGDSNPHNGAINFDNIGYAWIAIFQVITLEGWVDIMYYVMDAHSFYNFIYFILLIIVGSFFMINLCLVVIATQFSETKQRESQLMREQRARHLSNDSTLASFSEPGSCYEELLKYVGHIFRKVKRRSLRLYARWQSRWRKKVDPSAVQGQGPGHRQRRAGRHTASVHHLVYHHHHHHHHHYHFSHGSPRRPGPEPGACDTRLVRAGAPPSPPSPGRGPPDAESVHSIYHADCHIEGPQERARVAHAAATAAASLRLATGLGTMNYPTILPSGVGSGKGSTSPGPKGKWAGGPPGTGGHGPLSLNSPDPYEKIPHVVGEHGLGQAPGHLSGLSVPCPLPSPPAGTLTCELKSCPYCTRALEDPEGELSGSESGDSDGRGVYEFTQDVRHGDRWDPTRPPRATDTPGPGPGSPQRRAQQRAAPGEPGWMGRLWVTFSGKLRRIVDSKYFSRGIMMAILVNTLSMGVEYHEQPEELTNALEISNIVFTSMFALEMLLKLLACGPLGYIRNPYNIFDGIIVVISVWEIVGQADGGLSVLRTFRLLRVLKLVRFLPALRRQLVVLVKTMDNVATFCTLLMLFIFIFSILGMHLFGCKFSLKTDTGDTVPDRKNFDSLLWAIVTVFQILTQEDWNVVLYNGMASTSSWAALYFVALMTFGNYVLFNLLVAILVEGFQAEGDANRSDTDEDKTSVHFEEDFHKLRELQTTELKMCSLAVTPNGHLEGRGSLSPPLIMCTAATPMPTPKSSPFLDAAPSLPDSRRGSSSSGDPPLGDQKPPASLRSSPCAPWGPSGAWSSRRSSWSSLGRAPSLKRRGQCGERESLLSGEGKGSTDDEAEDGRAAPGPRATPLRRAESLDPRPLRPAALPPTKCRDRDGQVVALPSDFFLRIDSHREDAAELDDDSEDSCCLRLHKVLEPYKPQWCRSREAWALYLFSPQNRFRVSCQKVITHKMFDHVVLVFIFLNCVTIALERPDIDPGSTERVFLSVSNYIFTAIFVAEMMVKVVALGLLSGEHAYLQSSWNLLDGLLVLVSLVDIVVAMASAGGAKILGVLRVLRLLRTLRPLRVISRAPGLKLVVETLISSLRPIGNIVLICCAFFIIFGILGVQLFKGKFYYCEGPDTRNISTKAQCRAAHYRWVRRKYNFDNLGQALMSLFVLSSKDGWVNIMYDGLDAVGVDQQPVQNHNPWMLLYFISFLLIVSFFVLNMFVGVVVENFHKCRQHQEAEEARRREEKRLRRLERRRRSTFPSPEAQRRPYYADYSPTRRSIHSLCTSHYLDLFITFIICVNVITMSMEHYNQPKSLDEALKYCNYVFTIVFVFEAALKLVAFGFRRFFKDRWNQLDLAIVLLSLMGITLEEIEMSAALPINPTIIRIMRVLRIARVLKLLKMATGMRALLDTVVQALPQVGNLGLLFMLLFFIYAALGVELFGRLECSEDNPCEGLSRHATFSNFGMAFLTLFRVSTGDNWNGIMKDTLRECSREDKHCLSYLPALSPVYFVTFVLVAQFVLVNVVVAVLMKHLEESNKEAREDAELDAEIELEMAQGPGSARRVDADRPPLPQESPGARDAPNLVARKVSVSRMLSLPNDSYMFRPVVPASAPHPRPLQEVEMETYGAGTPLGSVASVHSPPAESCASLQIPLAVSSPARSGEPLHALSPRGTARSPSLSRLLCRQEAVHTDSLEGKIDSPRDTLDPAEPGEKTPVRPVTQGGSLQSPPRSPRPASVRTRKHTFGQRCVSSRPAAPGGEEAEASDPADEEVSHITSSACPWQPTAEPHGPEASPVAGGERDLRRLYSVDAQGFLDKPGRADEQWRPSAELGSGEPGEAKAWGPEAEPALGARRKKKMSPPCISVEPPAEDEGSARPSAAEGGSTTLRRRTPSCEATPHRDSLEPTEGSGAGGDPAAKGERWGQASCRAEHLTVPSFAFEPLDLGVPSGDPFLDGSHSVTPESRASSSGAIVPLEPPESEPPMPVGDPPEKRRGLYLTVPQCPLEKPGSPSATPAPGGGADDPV
CYP2C19 inh – blocks human cytochrome P450 2C19; P33261; CYP2C19 Supersomes, luciferin-H EGE luminescence, 30 min; inhibition, % at 5 µM; 96,000 compounds, 21% hits; AID 778;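 active = CYP2C19 inhibition above a set limit at 5 µM in the primary screen, cut at about 50% in these data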;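 also: plate controls were negative control wells for no effect and 2.5 mM tranylcypromine positive control for full effect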
CYP2C9 act – CYP2C9 (human) activation. recombinant CYP2C9, luciferin-H conversion, luminescence; active compounds read high; factor 1 = untreated enzyme, 0 = blocked. activation factor at 5 µM. 96,000 compounds, 1.4% hits;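 active = activation factor of 2 or more for CYP2C9 at a 5 µM dose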;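 also: 0 = sulfaphenazole-blocked wells and 1 = vehicle-only wells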
The depositor's hits bear a star; . = not tested or not shown.

SMILES	CYP2C19 activ	CYP2C9 inh	Cav32 inh	CYP2C19 inh	CYP2C9 act
CCc1c(C)nc2ncnn2c1N1CCCC(C(=O)Nc2ccc(NC(C)=O)cc2)C1 (stereo unspecified)	1.1	-4	.	-14	1
CCOC(=O)c1ccc(NC(=O)C2CCCN(S(=O)(=O)c3ccc(F)cc3)C2)cc1 (stereo unspecified)	0.7	31	-3.1	34	0.7
COC(=O)c1ccc(C23CC4(C2)[C@H](CN(CC2CCCCC2)[C@@H]4c2ccccc2)C3c2ccc(Cl)nc2)cc1 (stereo partly specified)	.	.	-0.47	.	.
COc1cc(C(c2nnnn2C2CCCC2)N2CCc3ccccc3C2)ccc1O (stereo unspecified)	0.6	57*	-2.8	43	0.4
Cc1cccc(C)c1OCC(=O)N=Nc1c(O)[nH]c2ccc(Br)cc12	0.7	88*	.	33	0.1
CCOC(=O)c1sc(N)c(C#N)c1CSc1nnc(C2CC2)n1N	0.1	74*	0.0067	88*	0.3
COc1cccc(NC(=O)N(Cc2ccco2)C(C)c2cccs2)c1 (stereo unspecified)	0.6	33	-2.3	39	0.7
Cc1cc(C)n(C(=O)CN2C(=O)c3ccccc3C2=O)n1	0.9	16	.	6	0.8
Cc1cccc(-n2c(SCC(=O)NC3CCCC3)nnc2-c2ccoc2C)c1	.	.	-0.76	.	.
CN1C(=S)SC(C)(C)C1(C)NO (stereo unspecified)	0.9	-12	.	6	1.1
COc1ccccc1CN(Cc1cc2c(C)ccc(C)c2[nH]c1=O)Cc1nnnn1Cc1ccco1	0.4	80*	-1.9	60*	0.2
COc1ccccc1C1SCCN1S(=O)(=O)c1cccc(C(F)(F)F)c1 (stereo unspecified)	0.7	-63	-2.9	31	1.6
O=C(C1CCN(S(=O)(=O)N2CCCC2)CC1)N1CCCCC1	1	-30	1.4	-5	1.3
Cc1cc(F)ccc1NCc1cc2c(cc1[N+](=O)[O-])OCO2	0.7	2	-3.6	28	1
CCCC[C@@H]1CN=C(N)N1CC(C)(C)C	.	.	2.1	.	.
O=C(O)CCCc1nc2ccccc2s1	0.4	4	-0.23	55*	1
Cc1cccc(CN2C[C@]34CC[C@@H](C[C@@H]3S2(=O)=O)O4)c1	.	.	1.4	.	.
CCn1c(=O)cc(OCC(=O)N2CCCC2)c2ccccc21	1.1	-7	1	-11	1.1
Cc1ccc(N2CCN(C(=O)c3ccccc3NC(=O)C3CC=CCC3C(=O)O)CC2)cc1 (stereo unspecified)	0.5	37	-0.065	52*	0.6
Cc1ccc(CONC(=O)/N=C/N(C)C)cc1	0.8	12	0.68	16	0.9
CCN(CCCNC(=O)C1CCCN(S(=O)(=O)c2cnc[nH]2)C1)c1ccccc1 (stereo unspecified)	0.2	52*	-1.4	78*	0.5
Cc1ccc2occ(/C=N/O)c(=O)c2c1	1	3	-0.029	-1	1
O=CN1CCN(C(=O)c2ccccc2F)CC1	1	-19	0.99	0	1.2
CCCCC(=O)Nc1sc(C(=O)N(CC)CC)c(C)c1C(=O)OC	.	.	1.5	.	.
CC1=C(C(=O)Nc2ccccc2)C(c2ccco2)C(C#N)=C(SCc2ccccc2)N1 (stereo unspecified)	0	96*	-4.2	97*	0
SMILES	CYP2C19 activ	CYP2C9 inh	Cav32 inh	CYP2C19 inh	CYP2C9 act
Cc1cccc(CSc2nnc(-c3cccs3)n2Cc2ccco2)c1	0.3	53*	-5.5*	69*	0.5
CCCOn1c(OCC(C)C)nc2ccccc2c1=O	0.9	11	-5*	12	0.9
COc1ccccc1CNC(=O)c1cccs1	0.6	-2	0.46	45	1
Cc1cccc(N2CCN(C(=O)c3ccncc3)CC2C)c1 (stereo unspecified)	0	49	1.1	100*	0.5
COc1cc2c(cc1OC)C(c1cccc(OC)c1OC)CC(=O)N2 (stereo unspecified)	0.8	32	0.13	18	0.7
COc1ccc(CC(=O)N2CCN(C(=O)c3ccco3)CC2)cc1	0.9	0	0.21	7	1
COc1ccc(C(C)C)cc1S(=O)(=O)n1cnc(C)c1	0.9	-1	-2.7	6	1
NC(N)=Nc1nc(CCN2C(=O)c3ccccc3C2=O)cs1	0.4	6	0.45	55*	0.9
c1ccc(-c2cc(N3CCCCC3)ncn2)cc1	0.1	21	-0.46	87*	0.8
Cc1cccc(S(=O)(=O)Nc2cccc(-c3cn4ccsc4n3)c2)c1	0.2	91*	-1.2	80*	0.1
CS(=O)(=O)N(CC(=O)N1CCc2ccccc2C1)c1ccc2c(c1)OCO2	0.1	24	0.48	88*	0.8
O=C(CNc1ccc(Br)cc1)c1ccccc1	0.2	30	-0.52	77*	0.7
COc1cc(-c2cc(N)n(S(=O)(=O)c3ccc(F)cc3)n2)cc(OC)c1OC	0.2	82*	-1.3	79*	0.2
CCOC(=O)n1c(=O)n(Cc2ccccc2)c2ccccc21	0.3	18	-1.6	70*	0.8
Cc1ccc(C2=NCCNC2=O)c(C)c1	1	5	0.35	-3	0.9
O=C(CN1CCN(C2CCCCC2)CC1)NCCC1=CCCCC1	0.8	21	-0.027	16	0.8
O=C(O)CNC1=NCCC1	1.2	-15	.	-20	1.1
O=C(c1ccc(Br)o1)N1CCN(c2ccccc2F)CC1	0.1	44	-2.3	92*	0.6
O=C(O)CCc1ccc(-c2ccc(Cl)cc2)n1CCC(=O)O	1	26	.	3	0.7
Cn1c(C(=O)N2CCCC(C(=O)NCCCc3ccccc3)C2)cc2sccc21 (stereo unspecified)	0.7	23	-4.2*	33	0.8
CCCc1[nH]nc2c1C(c1cccc(OC)c1)C(C#N)=C(N)O2 (stereo unspecified)	0.3	76*	0.47	73*	0.2
CC1Cc2nc(SCC(=O)NCc3ccco3)n(Cc3ccccc3)c(=O)c2S1 (stereo unspecified)	0.6	48	0.13	37	0.5
NS(=O)(=O)c1ccc(Nc2nc(-c3ccc4ccccc4c3)cs2)cc1	1	-6	0.77	-3	1.1
COc1ccc(OC)c(C2C(C#N)=C(N)Oc3c2c(C)nn3-c2cccc(Cl)c2)c1 (stereo unspecified)	0.2	98*	0.096	83*	0
Cc1cc(NC(=O)CSc2nc(-c3ccc(Cl)cc3)cs2)no1	.	.	1.1	.	.
Cc1ccc(CC2CC(=O)N(CC(=O)O)C2=O)cc1 (stereo unspecified)	.	.	0.69	.	.

Screening data: PubChem BioAssay, several laboratories
